FMDV antiviral: foot and mouth disease virus antiviral activity; FMDV antiviral cell-based qHTS; Potency, µM (titrated, usually from 57.9 µM), without a hit: at the top dose activity change, negative = inhibition, most hits filed as inhibitors; hit rate 1.2% among 410,000; calls by dose curve; tested in HEK293T cells; also: read-out not given here; potency is read from the fitted curve at half-maximal effect; nearly all actives have a fitted effect of over 45% in size
HCMV inh: inhibitors of human cytomegalovirus | activity change, negative = inhibition, % at 57.5 µM | hit rate 4.5% among 410,000 | HFF cells, HCMV-luciferase reporter, 72 h; active compounds read low; in the data active = activity change below about -60%; inconclusive = no clear call, values can overlap the other calls; inactive = above about -39%
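Two-dose cell screen: HFF monolayers treated with compounds and infected with luciferase-expressing HCMV at 1 PFU/cell, 72 h at 37C, then lysed for luciferase measurement.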
Lassa entry inh: Lassa virus entry inhibition | Lassa virus pseudotype entry inhibition, cell reporter | Potency, µM (highest dose often 37.9 µM), inactives show at the top dose activity change, negative = inhibition, hits mostly inhibitors | hit rate 1.2% among 300,000 | AID 540256; calls by dose curve; tested in HEK293 cells; also: potency is read from the fitted curve at half-maximal effect; nearly all actives have a fitted effect of over 50% in size
MARV entry inh: blocks Marburg virus binding to or entry into cells. Potency, µM (titrated, usually from 37.8 µM), for inactives: at the top dose activity change, negative = inhibition, actives largely listed as inhibitors. Marburg virus pseudotyped entry inhibition, cell reporter. hit rate 1.8% among 300,000. AID 540276; calls by dose curve; tested in HEK293 cells; also: potency is read from the fitted curve at half-maximal effect
Active calls of the source: *; [ ] = remark or other dose. Shown are actives, neighbours in structure and some others; about 6.2% of the full set was active somewhere. % is scaled to controls: 0 for no effect and ±100 for the full control effect.

Results for Cc1ccccc1-n1c(C)nnc1SCC(=O)NC1CCCc2ccccc21 (configuration not stated) ?
FMDV antiviral: 13%; HCMV inh: -26; Lassa entry inh: 2%; MARV entry inh: inconclusive

What do the screens show for `Cc1cn([C@H]2C[C@H](O)[C@@H](CNC(=O)[C@H](N)C3CC3)O2)c(=O)[nH]c1=O`?
FMDV antiviral: -10%; HCMV inh: 31

Results for COc1ccc2c(c1)[C@@H](NC(=O)OCc1ccccc1)[C@H](C)[C@@H](c1ccccc1)N2 ?
HCMV inh: 13

What do the screens show for `COc1cccc2c1C(=O)c1c(O)c3c(c(O)c1C2=O)CC(O)(C(C)=NO)CC3OC1CC(N)C(O)C(C)O1` (configuration not stated)?
FMDV antiviral: 25%; HCMV inh: -100*; Lassa entry inh: inconclusive; MARV entry inh: inconclusive

What do the screens show for `Cc1cccc([N+](=O)[O-])c1NC(=O)CN(Cc1ccccc1)Cc1ccccc1`?
FMDV antiviral: inconclusive; HCMV inh: -61*; Lassa entry inh: inconclusive; MARV entry inh: inconclusive

What do the screens show for `COc1cc(C2C3C(=O)N(Cc4ccccc4)C(=O)C3ON2c2ccccc2)cc(OC)c1OC` (configuration not stated)?
FMDV antiviral: -18%; HCMV inh: -18; Lassa entry inh: 7%; MARV entry inh: 4%

How did Cc1ccc(C)c(OCC(=O)NCCNC(=O)COc2cc(C)ccc2C)c1 do in these assays?
FMDV antiviral: -29%; HCMV inh: 31; Lassa entry inh: -1%; MARV entry inh: -12%

How did Nc1nc(Nc2ccccc2)nc2ccccc12 do in these assays?
FMDV antiviral: -43%; HCMV inh: 229; Lassa entry inh: inconclusive; MARV entry inh: inconclusive

How did O=S(=O)(c1ccc(Cl)cc1)c1snnc1-c1ccccc1 do in these assays?
FMDV antiviral: 10µM*; HCMV inh: -104*; Lassa entry inh: inconclusive; MARV entry inh: 16µM*

Results for COCCNCC1C(Oc2ccc(Cl)cc2)C(=O)N1c1ccccc1C (configuration not stated) ?
FMDV antiviral: -18%; HCMV inh: -16; Lassa entry inh: -19%; MARV entry inh: inconclusive

What do the screens show for `O=C(Nc1nc2ccccc2[nH]1)c1ccc(F)cc1`?
FMDV antiviral: 20µM*; HCMV inh: 74; Lassa entry inh: 6.5µM*; MARV entry inh: inconclusive

How did Cc1ccc(-c2nc3c4ccccc4ccn3c2Cc2ccsc2)cc1 do in these assays?
FMDV antiviral: 14%; HCMV inh: 30

Results for Cc1cc(Nc2ccccc2C)nc(-n2nc(C)cc2C)n1 ?
FMDV antiviral: -17%; HCMV inh: -69*; Lassa entry inh: inconclusive

How did COc1ccccc1CCNC(=O)C(=O)NCC1OCCCN1S(=O)(=O)c1cc(C)ccc1C (configuration not stated) do in these assays?
FMDV antiviral: inconclusive; HCMV inh: -18; Lassa entry inh: -17%; MARV entry inh: inconclusive

Results for COc1ccc(/C=C/CN2CCC(CO)(Cc3ccccc3Cl)CC2)cc1 ?
FMDV antiviral: -18%; HCMV inh: -70*; Lassa entry inh: -12%; MARV entry inh: inconclusive

What do the screens show for `O=C(Cc1csc(NC(=O)Nc2cccc(Cl)c2)n1)NCc1ccccn1`?
FMDV antiviral: 8%; HCMV inh: 39; Lassa entry inh: -10%; MARV entry inh: inconclusive

How did O=C(NNc1ccccc1Br)C(O)(c1cccc(C(F)(F)F)c1)c1cccc(C(F)(F)F)c1 do in these assays?
FMDV antiviral: 35µM*; HCMV inh: -99*; Lassa entry inh: inconclusive; MARV entry inh: inconclusive

How did Cc1ccc(C(=O)CSc2nnc(CNc3ccc(C)cc3C)n2Cc2ccco2)cc1 do in these assays?
FMDV antiviral: inconclusive; HCMV inh: 17; Lassa entry inh: 26µM*; MARV entry inh: inconclusive

How did COc1cc(O)c(C(=O)c2ccccc2)cc1O do in these assays?
FMDV antiviral: 49%

How did Cc1ccc(C)c(CN2C(=O)c3ccccc3Sc3ccc(C(=O)NCc4ccco4)cc32)c1 do in these assays?
FMDV antiviral: -23%; HCMV inh: -69*; Lassa entry inh: inconclusive

How did O=C(NCC(c1cccnc1)N1CCN(c2ccccc2F)CC1)C(=O)Nc1ccc(F)cc1F (configuration not stated) do in these assays?
FMDV antiviral: -5%; HCMV inh: -13; Lassa entry inh: -3%[46.1 µM]

How did OC[C@H]1O[C@@H](c2nc(-c3cccc4ccccc34)no2)[C@H](O)[C@@H]1O do in these assays?
FMDV antiviral: 28%; HCMV inh: 33

What do the screens show for `C[C@H]1CC[C@H]2C(=O)O[C@H](COc3ccc(C(C)(C)C)cc3)CN2[C@H]1c1ccc(Br)cc1`?
Lassa entry inh: inconclusive; MARV entry inh: -12%[14.2 µM]

How did C/C(Cl)=C\Cn1c(N2CCCC2)nc2c1c(=O)[nH]c(=O)n2C do in these assays?
FMDV antiviral: -13%; HCMV inh: -89*; Lassa entry inh: 5%; MARV entry inh: -23%
